For orientation: inhibition means the relative decrease from the control value, in per cent.

In the test the target is Glucose transporter (Leishmania mexicana) (UniProt O61059). Kind of test: ST_JUDE_LEISH: Cytotoxicity at 2uM final concentration against transgenic Leishmania Mexicana promastigotes LmGT2 that are glucose transport deficient and complemented with the L. Mexicana glucose transporter 2. Activity is measured by DNA content using SYBR green in vitro. It is filed as functional.
As to `COc1ccccc1C1CCN(CCCCNC(=O)c2ccc(/C=C/c3cc(Cl)cc(Cl)c3)cc2)CC1`, the inhibition was found to be 1.77%.

In the case of `COc1ccc2nccc([C@@H](O)CN3CCC(NC(=O)/C=C/c4ccc5ccccc5n4)CC3)c2c1`, the inhibition stood at 7.42%.

In the case of `CSc1cccc(Nc2nc3ccc(S(=O)(=O)NCC(C)C)cc3n2C(C)C(C)C)c1` (stereo not drawn), the inhibition is 2.98%.

Consider `CCCN(CCC)CCCNc1ccc(C(=O)Nc2ccc(C(C)C)cc2)cc1[N+](=O)[O-]`, for which the inhibition is 13.2%.

`COc1ccccc1-c1nc2nc(N)nc(N)c2nc1-c1ccccc1OC`: the inhibition was 1.01%. Under `CC(C)(C)OC(=O)N1CCC(C2CCN(C(=O)OC(C)(C)C)CC2)CC1` stands -1.48%. As for `Cc1cc(NC(=O)Nc2ccc3nc(C)oc3c2)c2cc(Cl)ccc2n1`, the inhibition turned out to be 1.38%. Under `COc1ccc(NC(=O)Nc2cccc(-c3cccc(-c4nc5ccccc5[nH]4)c3)c2)cc1` stands -1.98%.

Take `COc1ccc2nccc([C@@H](O)CN3CCC(NC(=O)c4ccc5cc[nH]c5c4)CC3)c2c1`: the inhibition was 1.32%.

For `CCn1cc(CN2CCCC(C(=O)Nc3ccc(-c4nc5ccccc5[nH]4)cc3)C2)c(C)n1` (stereo not drawn), the inhibition is 3.25%. Under `COc1cc(Cc2cnc(N)nc2N)cc(OCCCCCCC(=O)O)c1OC` stands -0.96%; under `CN(/N=C/C=C/c1ccc(Cl)cc1)c1nc(NCCc2ccc(O)cc2)nc(N2CCNCC2)n1`, -0.16%; under `Cc1ccccc1C(O)CNc1ccnc(Nc2cccc(C#N)c2)n1` (stereo not drawn), 0.24%. Under `Cc1nc(-c2cccc3c(NC(=O)Nc4ccc5nccc(N6CCN(C)CC6)c5c4)cccc23)no1` stands 6.65%; under `O=C(Nc1cccc(-c2csc(-c3ccccc3)n2)c1)c1cccs1`, 0.7%; under `CN(C1CCC(NC(=O)/C=C/c2ccccc2)CC1)C1CC2(CCN(C(=O)OC(C)(C)C)CC2)c2ccccc21` (stereo not drawn), 6.01%.

`O=C(c1cccc(Cl)c1)N1CCN(c2ccc([N+](=O)[O-])c(NC3CC3)c2)CC1`: the inhibition stood at 0.25%. Under `N=C(N)NN=Cc1ccc2ccc3ccccc3c2c1` stands 4.14%; under `CCC(CC)CN1C(=O)C(c2ccccc2)(c2ccccc2)N=C1N`, 6.88%. Under `CC(CNCc1cn(Cc2cc(Br)cc(Br)c2)c2ccccc12)CNc1cc(=O)c2ccccc2[nH]1` (stereo not drawn) stands 1.07%; under `c1ccc(N2CCN(c3cc(-c4cccnc4)nc(-c4ccncc4)n3)CC2)nc1`, 0.92%.

`CCc1c(CCNCCCCCCNCCc2ccc(OC)c(OC)c2C)ccc(OC)c1OC`: the inhibition was found to be 12.1%. `O=C(NC1CCN(Cc2ccccc2)CC1)c1cccc(-c2nc3ccc(Cl)cc3[nH]2)c1`: the inhibition was 2.94%.
